# Test results: PubChem BioAssay AID1117361 (Southern Research Institute, 2015)
# Among all 3,600 compounds or so, about 900 (25%) were called active. The list is a sample of the results. Measured potencies and affinities stand elsewhere. Values without a mark were called inactive. The rule behind the calls is not given here.
# Molecular target: Protein Tat (Human immunodeficiency virus type 1 group M subtype B (isolate HXB2)) (UniProt P04608)
# Assay: inhibitors of Tat binding to TAR RNA, dose response, counter-screen for Vif-APOBEC3G degradation inhibitor project, biochemical, fluorescence polarization, FAM-labeled TAR RNA (AID 1117361)
# Settings: outcome: dose series up to 100 µM unless noted; series mostly up to 100 µM; inhibition: at the top concentration
SMILES,inhibition,outcome
Cc1sc(NC(=O)CN2CCOCC2)nc1-c1ccc2c(c1)CCN2S(=O)(=O)c1ccccc1,16.9%,–
COc1ccccc1NC(=O)COC(=O)c1c(NC(C)=O)sc(C)c1C,11.7%,–
CCOc1ccc(-n2c(SC)nc3c(c2=O)SCC3)cc1,4.73%,–
CC(C)Oc1ccc(CNCC2(O)CCOC(C)(C)C2)cc1 (stereo not given),0.68%,–
Cc1sc(NC(=O)CSc2nnnn2C(C)C)c(C#N)c1C,–,inactive
CNc1sc(C(=O)c2cccs2)c(N)c1-c1nc2ccccc2s1,3.01%,–
COCCNC(=O)CN1C(=O)CSc2ncccc21,10.2%,–
CC(=O)OC1OCCOC1NC(=S)Nc1ccc(C)cc1 (stereo not given),12.4%,–
COc1ccc(OCc2nnc3n2N=C(c2ccc(OC)cc2)CS3)cc1,6.08%,–
CCn1c(SCC(=O)c2ccc(F)cc2)nnc1-c1ccoc1C,12.2%,–
COC(=O)CSc1nnc(-c2ccccc2OC)n1-c1ccc(C)cc1,7.5%,–
CCCCOc1ccccc1C1NC(=O)NC(C)=C1C(=O)OCc1ccco1 (stereo not given),14.3%,–
CCOc1cc(C)c(Cl)cc1S(=O)(=O)NCc1ccco1,2.7%,–
COc1ccc(C(=O)O)cc1S(=O)(=O)N1CCCc2ccccc21,–,inactive
Oc1cc2c(cc1O)[C@@H](c1ccccc1)CNCC2,13.2%,–
CC1CCc2cc(F)ccc2N1C(=O)CSc1nnc(-c2cccs2)n1C (stereo not given),–,inactive
CCOc1cc(S(=O)(=O)NCc2ccccn2)c(C)cc1C,2.7%,–
O=C(Cn1nnc(-c2ccccc2-n2cnnn2)n1)c1ccccc1,4.73%,–
O=C(CN1C(=O)/C(=C\c2cccs2)SC1=S)Nc1cccc(C(=O)O)c1,21.4%,–
C=CCOc1ccc(/C=C2\SC(=S)N(CCC(=O)O)C2=O)cc1,3.99% [at 50 µM],–
CC(=O)O/N=C/c1c(N2CCOCC2)n(C)c2ccccc12,6.82%,–
CCS(=O)(=O)Nc1ccc(C(=O)CC2(O)C(=O)Nc3ccccc32)cc1 (stereo not given),6.08%,–
COc1ccc(S(=O)(=O)Cc2ccc(C(=O)NC(C)C)o2)cc1,14.9%,–
CCOC(=O)C1CCCN(C(=O)c2ccc(CS(=O)(=O)c3ccc(Br)cc3)o2)C1 (stereo not given),10.8%,–

SMILES,inhibition,outcome
CCOC(=O)CSc1nnc(CNC(=O)c2cccs2)n1CCc1ccccc1,4.09%,–
COc1ccccc1N(CC(O)CN1C(=O)NC(C)(C)C1=O)S(=O)(=O)c1ccc(C)cc1 (stereo not given),2.7%,–
Cc1ccc(SCC2=NNC(=O)C2)cc1,13.6%,–
CN(C)/C=N/NC(=O)c1ccccc1Cl,–,inactive
Cc1nn(Cc2ccccc2)c(C)c1/C=N/NC(=O)c1ccccc1O,4.12%,–
Cc1nc2ccc(S(=O)(=O)N(C)CC(=O)N3CCc4ccccc43)cc2s1,4.09%,–
COC(=O)[C@@]1(Cc2ccc(OC)cc2)[C@H]2c3cc(C(=O)N(C)C)n(C[C@H](O)CO)c3C[C@H]2CN1C(=O)c1ccccc1,2.47%,–
CCOC(=O)c1sc2ncnc(N3CCN(C(=O)OCC)CC3)c2c1C,–,inactive
COc1ccc(-c2nc(CS(=O)CC(=O)NCc3ccco3)c(C)o2)cc1 (stereo not given),14.2%,–
CCCCC(O)(CCCC)C(=O)N/N=C(\C)c1ccc(Cl)cc1,14%,–
Cc1ccc2nc(SCC(=O)N(CC(C)C)c3c(N)n(CC(C)C)c(=O)[nH]c3=O)[nH]c2c1,16.9%,–
COc1ccc(NC(=O)C2CCCN(S(=O)(=O)c3cccnc3)C2)cc1 (stereo not given),–,inactive
O=c1[nH]c2ccccc2c(O)c1-[n+]1ccccc1,4.12%,–
CCC(C)[C@H](NC(=O)Nc1ccccc1F)C(=O)OC (stereo not given in full),4.12%,–
COC(=O)C(NC(=O)C(NC(=O)c1ccccc1)C(C)C)C(C)C (stereo not given),8.78%,–
CCOC(=O)c1ccccc1NC(=O)CSc1nccn1C,4.77%,–
O=[N+]([O-])c1ccc(N2CCN(c3ccc(Cl)nn3)CC2)c(Cl)c1,2.73%,–
CCc1ccc(C(=O)Nc2cccnc2Oc2ccc(Cl)cc2)cc1,–,inactive
Cc1cc(C)cc(OCC(=O)NNC(=O)CN2C(=O)c3ccccc3C2=O)c1,–,inactive
CC1=CC(C)(C)Nc2ccc(OC(=O)c3cccnc3)cc21,11.5%,–
O=C(Nc1ccccc1[N+](=O)[O-])C1C(c2ccccc2)=C1c1ccccc1,0.68%,–
Cc1ccc(C(=O)NNS(=O)(=O)c2ccccc2[N+](=O)[O-])cc1,9.07%,–
O=C(NN=C1CCCCCC1)c1cccnc1,–,inactive
O=C(COc1cccc2cccnc12)N1CCc2ccccc2C1,8.87%,–

SMILES,inhibition,outcome
Cc1cc(C)n(CC(=O)NNC(=O)c2ccc(NC(=O)CC#N)cc2)n1,–,inactive
CN(CCOCCOc1ccc2ccccc2c1)Cc1ccccc1,–,inactive
Cc1c(C(=O)Nc2ccncc2)oc2c1C(=O)CC(C)(C)C2,9.46%,–
CC(C(=O)Nc1ccc(F)c(F)c1F)N1CCCCCC1 (stereo not given),6.82%,–
CCOC(=O)/C(C#N)=C/c1c(OCC)n(CC)c2ccccc12,–,inactive
COC1=CC(=O)c2c(ccc3ncnc(N)c23)C1=O,–,inactive
CCOC(=O)c1cc(-c2ccccc2)n(CC(=O)O)c1C,1.35%,–
CC(C)n1c(CCC(=O)O)ccc1-c1ccccc1,18.2%,–
Cc1c(CN2CCC(CO)(Cc3cccc(C(F)(F)F)c3)CC2)c2ccccc2n1C,3.3%,–
CCOc1ccc(-n2cnnn2)cc1S(=O)(=O)NCCc1ccc(OC)c(OC)c1,–,inactive
O=C(CSc1nccc(=O)[nH]1)Nc1ccc2c(c1)OCCO2,–,inactive
Cc1nc(NC(=O)CN2CCOCC2)sc1-c1ccccc1,0.68%,–
C=CCn1c(N2CCCCCC2)nc2c1c(=O)[nH]c(=O)n2C,10.4% [at 50 µM],–
Cc1ccc2[nH]c(=O)c(C3C(C#N)=C(N)Oc4c3ccc3cccnc43)cc2c1 (stereo not given),3.01%,–
CC(=O)OC(C)C1C2=C(C(=O)CC1(C)O)C(=O)c1c(ccc(-c3ccc4c(c3O)C(=O)C3=C(C4=O)C(C(C)OC(C)=O)C(C)(O)CC3=O)c1O)C2=O (stereo not given),–,inactive
CCNC(=O)C1CC(=O)N(Cc2ccc(F)cc2)C(=Nc2ccc(OC)cc2)S1 (stereo not given),–,inactive
CCc1ccc(N/C(SCc2cccc(F)c2)=C(/C#N)C(=O)NCc2ccco2)cc1,8.19%,–
N#C/C(C(=O)N1CCOCC1)=C1/SC(Cc2ccccc2)C(=O)N1c1ccccc1 (stereo not given),6.08%,–
CCN(Cc1ccccc1)Cc1nnnn1Cc1ccccc1,–,inactive
CCOc1ccc2[nH]c(=O)c(CN(Cc3nnnn3Cc3ccco3)C3CCCCC3)cc2c1,–,inactive
Cc1ccc2nsnc2c1S(=O)(=O)N(Cc1ccco1)Cc1cc2cccc(C)c2[nH]c1=O,1.36%,–
Cc1ccc2[nH]c(=O)c(CN(Cc3cccs3)Cc3nnnn3Cc3ccccc3)cc2c1,20.5%,–
